What was measured:
Conditions in all cases: mESC; 2uM; 72 h treatment, harvest day 5
[1] = compound: O=c1cc(N2CCOCC2)oc2c(-c3ccc4c(c3)OCCO4)csc12; assay: fraction of edited reads among all mapped reads; higher = more Cas9 editing
Mercaptopurine (6-MP) = compound: S=c1[nH]cnc2nc[nH]c12 [Mercaptopurine (6-MP)]; assay: as above
[2] = compound: S=c1nc[nH]c2nc[nH]c12 [6-Mercaptopurine (6-MP) Monohydrate]; assay: as above
[3] = compound: CC(=O)O/N=C1\C(=O)N(Cc2cc(Cl)ccc2Cl)c2ccc(Cl)cc21; assay: fraction of microhomology deletions among edited reads; higher = more MH deletions
[4] = compound: CC(C)(C#N)c1ccc(N2C(=O)OCc3cnc4ccc(-c5cnc6ccccc6c5)cc4c32)cc1; assay: as above
[5] = compound: CCCCOc1c(C(=O)c2c(F)cc(C)cc2F)c[nH]c2nncc1-2; assay: as above
[6] = compound: CCN1CCN(CC(=O)Nc2ccc(-c3cccc4c(=O)cc(N5CCOCC5)oc34)c3sc4ccccc4c23)CC1; assay: as above
[7] = compound: CCc1c2c(nc3ccc(OC(=O)N4CCC(N5CCCCC5)CC4)cc13)-c1cc3c(c(=O)n1C2)COC(=O)[C@]3(O)CC [Irinotecan HCl Trihydrate]; assay: as above
[8] = compound: CCn1c(=O)c(-c2ccc(Cl)cc2Cl)cc2cnc(Nc3ccc(N4CCNCC4)c(F)c3)nc21; assay: as above
[9] = compound: CNc1ccc([N+](=O)[O-])c(Nc2ccc3[nH]ncc3c2)n1; assay: as above

| Target | fraction of edited reads among all mapped reads [1] | fraction of edited reads among all mapped reads (Mercaptopurine (6-MP)) | fraction of edited reads among all mapped reads [2] | fraction of microhomology deletions among edited reads [3] | fraction of microhomology deletions among edited reads [4] | fraction of microhomology deletions among edited reads [5] | fraction of microhomology deletions among edited reads [6] | fraction of microhomology deletions among edited reads [7] | fraction of microhomology deletions among edited reads [8] | fraction of microhomology deletions among edited reads [9] |
| --- | --- | --- | --- | --- | --- | --- | --- | --- | --- | --- |
| 43.0 (DMSO control at this site: 1-bp insertion 0.134, MH deletion 0.714, edited 0.104) AGTTTAACTTACTCCGGCCAAAAAAGAACTGCACCTCTGGAGCGGGTTAGTGGTGGTGGTA | 0.0695 | 0.165 | 0.114 | 0.72 | 0.687 | 0.69 | 0.711 | 0.676 | 0.77 | 0.703 |
| 27.0 CCAGAATTAGAACATATCATCTGGACCCTTTTCCATCTGGACCCTTTTCCAGCACACCCTG | 0.0389 | 0.0718 | 0.0546 | 0.162 | 0.195 | 0.138 |  | 0.0693 |  | 0.225 |
| 8.0 GCATGCGTGTTTTGGGACAATGTAGTATACATTTGGGAGGCTCTCAGCTTTTCCCAATAAA |  |  | 0.017 | 0.107 | 0.0584 | 0.0574 |  |  |  |  |
| 34.0 (DMSO control at this site: 1-bp insertion 0.184, MH deletion 0.385, edited 0.103) ATTATAGGACCCTGAGGGAGCAGAGATGTGGGAATGGGGGCCGAGCCAATTGTGATGTAAG | 0.0512 | 0.114 | 0.0949 | 0.51 | 0.538 | 0.496 | 0.585 | 0.527 | 0.53 | 0.524 |
| 41.0 (DMSO control at this site: 1-bp insertion 0.022, MH deletion 0.754, edited 0.115) AAAGAGACAGCAGGTATGAATCCATCTTCCTGACCCTTGGGACCAGCCGGGGCAGTGAAGC | 0.0713 | 0.161 | 0.116 | 0.745 | 0.754 | 0.717 | 0.792 | 0.729 | 0.738 | 0.742 |
| 33.0 (DMSO control at this site: 1-bp insertion 0.008, MH deletion 0.771, edited 0.112) CATTAAGAGCAGCTGCCGGCCCCCAAGTGGACAGAGCTGGCCCTGCTGATTCAACAGTGCA | 0.0578 | 0.144 | 0.0975 | 0.714 | 0.71 | 0.717 | 0.76 | 0.741 | 0.716 | 0.727 |
| 4.0 (DMSO control at this site: 1-bp insertion 0.146, MH deletion 0.523, edited 0.125) ACGCCTTAGTGCACGAGTGACGGGATAATGTGGTCTCAGGTAATTGATAGGCTTCCAACTT | 0.0874 | 0.174 | 0.122 | 0.582 | 0.526 | 0.507 | 0.635 | 0.564 | 0.591 | 0.527 |
| 1.0 (DMSO control at this site: 1-bp insertion 0.521, MH deletion 0.323, edited 0.141) GTGTCACAGTGCACGAGTGACGGGATAATGTGCTGACAGGTAATTGATAGGCTTCCAACTT | 0.0814 | 0.187 |  | 0.293 | 0.269 | 0.238 | 0.461 | 0.246 | 0.293 | 0.218 |
| 0.0 (DMSO control at this site: 1-bp insertion 0.463, MH deletion 0.339, edited 0.14) AGGATTACCGAGACCTACGCGAACCGAAATCGCTGTCCGGTGCGCAAGCAGGGCTGGCGTC | 0.0913 | 0.181 | 0.128 | 0.346 | 0.314 | 0.312 | 0.552 | 0.345 | 0.394 | 0.304 |
| 31.0 (DMSO control at this site: 1-bp insertion 0.315, MH deletion 0.329, edited 0.026) ACCTCCACAGGCTGGGTGGCCCGGAGGCTGGGCGGCCCGGAGGCTGGGCTGGGCGAGTATC | 0.0134 | 0.0491 | 0.0301 | 0.32 | 0.349 | 0.458 | 0.276 | 0.519 | 0.5 | 0.405 |
| 18.0 (DMSO control at this site: 1-bp insertion 0.114, MH deletion 0.789, edited 0.094) GCGCAAGTGCATAAGTTTTTCTTAAGGCGTGCCTTTAAGGCGTGCCTTTGTCGGTCCTGGA | 0.0717 | 0.112 | 0.0789 | 0.794 | 0.798 | 0.787 | 0.866 | 0.789 | 0.794 | 0.793 |
| 29.0 (DMSO control at this site: 1-bp insertion 0.084, MH deletion 0.745, edited 0.133) TTGATGAACTTCCTCTTCTTCTCATGTCTCCGGTCTCCGGTAGGCCACGTGCATGGCCACT | 0.0905 | 0.171 | 0.127 | 0.727 | 0.728 | 0.734 | 0.773 | 0.719 | 0.757 | 0.738 |
| 25.0 (DMSO control at this site: 1-bp insertion 0.017, MH deletion 0.774, edited 0.143) GGGCCTGAATGGTGTGGACATCTACTCGCTGGTGAGCTGGTGACTGAAAACATTCAGTGGC | 0.105 | 0.193 | 0.126 | 0.806 | 0.772 | 0.766 | 0.787 | 0.759 | 0.783 | 0.778 |
| 21.0 CGATTGAGAGTCAAACGGGCCAGAAAACTCCGGGAACGGGCCAGAAAACTCCGGGGCATGG | 0.0627 | 0.169 | 0.117 | 0.191 | 0.163 | 0.144 | 0.276 | 0.188 |  | 0.197 |
| 23.0 AGAACAAAGCGCTCATATAACGATATGGGGGGTTATGGGGGGTTGAATTGCTTCAGCACGA |  |  |  |  |  |  |  |  |  | 0.88 |
| 5.0 (DMSO control at this site: 1-bp insertion 0.214, MH deletion 0.567, edited 0.105) CGCTGACCCGAGACCTACGCGAACCGAAATCGGCGACCGGTGCGCAAGCAGGGCTGGCGTC | 0.0695 | 0.151 | 0.0997 | 0.593 | 0.605 | 0.588 | 0.705 | 0.563 | 0.617 | 0.552 |
| 44.0 (DMSO control at this site: 1-bp insertion 0.181, MH deletion 0.512, edited 0.123) ACACATACCTTCTTCGAGGCAGCCAGCATGATGAGACAGGTCTCCCACAAACACATCGTGT | 0.091 | 0.173 | 0.13 | 0.553 | 0.526 | 0.528 | 0.637 | 0.469 | 0.547 | 0.506 |
| 3.0 (DMSO control at this site: 1-bp insertion 0.109, MH deletion 0.149, edited 0.09) TGCTAGCGCCCCCACAAAGCGGACCAGCCAGCACTATAGGGAATAAGGCCAACTTGCACCC | 0.0464 | 0.123 | 0.0926 | 0.225 | 0.161 | 0.199 | 0.266 | 0.222 | 0.226 | 0.188 |
| 28.0 (DMSO control at this site: 1-bp insertion 0.035, MH deletion 0.77, edited 0.142) TGGTTCTTCCTTTGTAGAGAGTGTTCATCTGGGAATCTGGGACTTGGATGAGACAATCATT | 0.0926 | 0.18 | 0.117 | 0.789 | 0.793 | 0.767 | 0.818 | 0.763 | 0.774 | 0.774 |

From the supplement of paper PMC8387472
